63 compounds from PubChem BioAssay AID488969 (Vanderbilt High Throughput Screening Facility, 2010) can be followed below.

Over roughly 110,000 compounds, “z-score” has its median near -0.1; the highest 2% begin near 2. Many of the other results were omitted from the sample, so the highest values are more common in it than they were. Activity calls are given as the source filed them.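 How the source made its calls: active means z-score in the third read window above 3 or below -3; inactive means the rest.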

The target of the assay is Metabotropic glutamate receptor 8 (Rattus norvegicus) (UniProt P70579). Description: rat mGluR8 modulators via GIRK flux, primary screen, cell-based, thallium flux, HTS (AID 488969). The note with it: HEK293 rat mGluR8, GIRK (G protein-gated inwardly rectifying potassium channel) thallium flux, FluoZin2; at 10 µM; stronger effect = higher value; submaximal glutamate (EC20) added with thallium.
Metabotropic glutamate receptor 8 (Rattus norvegicus), sequence (P70579 whole entry, looked up): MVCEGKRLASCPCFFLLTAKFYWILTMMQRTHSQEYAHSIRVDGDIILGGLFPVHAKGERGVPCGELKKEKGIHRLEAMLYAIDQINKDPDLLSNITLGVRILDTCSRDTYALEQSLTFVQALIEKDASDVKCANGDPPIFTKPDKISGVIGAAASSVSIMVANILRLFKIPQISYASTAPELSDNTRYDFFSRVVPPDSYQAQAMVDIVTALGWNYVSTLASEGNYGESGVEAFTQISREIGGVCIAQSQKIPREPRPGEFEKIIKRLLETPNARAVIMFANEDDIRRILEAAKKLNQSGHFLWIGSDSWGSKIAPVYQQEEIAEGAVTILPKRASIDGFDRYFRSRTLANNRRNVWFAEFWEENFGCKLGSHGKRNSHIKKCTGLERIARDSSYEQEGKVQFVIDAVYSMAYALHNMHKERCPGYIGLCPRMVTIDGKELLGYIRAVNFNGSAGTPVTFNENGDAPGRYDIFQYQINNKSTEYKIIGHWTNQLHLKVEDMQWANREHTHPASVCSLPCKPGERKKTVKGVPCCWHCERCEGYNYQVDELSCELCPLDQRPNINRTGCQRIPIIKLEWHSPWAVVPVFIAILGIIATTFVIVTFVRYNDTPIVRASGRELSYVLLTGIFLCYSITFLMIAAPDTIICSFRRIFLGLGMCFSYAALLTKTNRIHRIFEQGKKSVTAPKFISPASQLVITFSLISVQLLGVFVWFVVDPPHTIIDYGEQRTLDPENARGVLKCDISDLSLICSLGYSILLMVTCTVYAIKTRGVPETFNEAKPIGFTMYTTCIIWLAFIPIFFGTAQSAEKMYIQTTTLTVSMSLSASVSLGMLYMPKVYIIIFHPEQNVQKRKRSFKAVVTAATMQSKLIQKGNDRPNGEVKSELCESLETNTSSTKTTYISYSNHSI
On to `CC(=O)C1=C(c2ccccc2)OC(N)=C(C#N)C1c1ccc(O)cc1` (stereo not drawn), for which the z-score came out at -0.487.
Take `Cc1ccc(-c2cc3cccc[n+]3cc2-c2ccc(C)cc2)cc1`: the z-score was -0.0109.
`CN(C)S(=O)(=O)N(CC(=O)Nc1ccccc1)c1ccccc1` displayed a z-score of 0.311.
Compound `CCOC(=O)C1(C)NC(c2ccco2)C2C(=O)N(c3ccc(C)cc3)C(=O)C21` (stereo not drawn) yielded a z-score of 0.153.
In turn, `CCCCCNc1nc(NCCCO)c(C#N)c2c1CN(C)CC2` returned a z-score of -0.528.
`O=C1C2ON(c3ccccc3)C(c3ccncc3)C2C(=O)N1c1ccc(N2CCOCC2)cc1` (stereo not drawn) gave a z-score of -0.522.
Turning to `CCCc1nc(SCC(=O)Nc2nnc(CC)s2)c2c(C)c(C)sc2n1`, the z-score is -0.42.
Regarding `S=C(NCCc1ccccc1)N1CCN(Cc2ccccc2)CC1`, the z-score turned out to be -0.499.
In the case of `CSc1nc(Sc2ccccc2)c2ccccc2n1` it was 4.56 (active); in that of `Cc1ccc(-n2c(SCC(=O)N3CC(=O)Nc4ccccc43)nc3ccccc3c2=O)cc1C`, -0.183.
The result for `O=C(COc1ccc(Cl)cc1Cl)NNC(=S)Nc1ccc(F)cc1` reads 7.82 (active); that for `CC1CCN(c2ncccc2C(=O)O)CC1`, 4.14 (active).
Compound `COCCn1c(=S)[nH]c2cc(C(=O)N3CCN(c4ccccc4OC)CC3)ccc2c1=O` showed a z-score of -0.495.
Compound `C=CCn1c(SCc2c(C)noc2C)nc2sc3c(c2c1=O)CCCCC3` registered a z-score of -0.236.
Regarding `CCOC(=O)CC(=O)CSc1nc2cc(C)ccc2cc1C`, the z-score is 0.9.
In turn, `CCOC(CNC(=O)CCc1c(C)nc2nc(C)nn2c1C)OCC` yielded a z-score of -0.308.
The compound `CCC(Sc1n[nH]c(=O)[nH]c1=O)C(=O)OCc1ccccc1` (stereo not drawn) yielded a z-score of 0.193.
`O=C(/C=C/c1ccc(Cl)cc1)NC(=S)NN1CCCCC1c1cccnc1` (stereo not drawn) showed a z-score of 2.97.
For `COc1cc(C(=O)NCc2nnc(SCC(=O)NCc3ccccc3)o2)cc(OC)c1OC`, the z-score is 1.55.
As to `O=C(CNC1CCCCCC1)Nc1ccccc1N1CCCCC1`, the z-score was -0.23.
Compound `COC(=O)CSc1nc2c(c(=O)[nH]c(=O)n2C)n1CCC(C)C` came in with a z-score of -0.127.
As for `C/C(=N\NC(=O)C(NC(=O)c1ccccc1)C(C)C)c1ccccc1` (stereo not drawn), the z-score was determined as -0.068.
Regarding `COc1ccc(-c2nc(CS(=O)(=O)CC(=O)NCCc3cc(OC)ccc3OC)c(C)o2)cc1`, the z-score is -0.299.
With `CC(C)CCn1c(CN2CCN(Cc3ccccc3)CC2)nc2c1c(=O)[nH]c(=O)n2C`, the z-score was 5.8 (active).
In the case of `OCCCCCN=c1cc(-c2ccccc2)oc2ccc(Cl)cc12` it was -0.493; in that of `Fc1ccc2nc(-c3ccccc3)nc(SCc3nnc(-c4ccccc4)o3)c2c1`, 14.3 (active).
The result for `COc1cc(OC)c(NC(=O)CCNC(=O)Cn2ccc3ccccc3c2=O)cc1Cl` reads -0.293.
Take `Cc1ccc2c(Cn3cc(C(F)(F)F)cc(Cl)c3=O)cc(=O)oc2c1`: the z-score worked out at -0.249.
In turn, `CCOC(=O)c1ccc(Oc2nc(NC)nc(OC)n2)cc1` yielded a z-score of -0.524.
`O=C(Nc1ccccc1)c1ccc(CSc2ccccn2)cc1` showed a z-score of -0.0973.
With `CCOC(=O)CC1C(=O)NCCN1C(=O)c1cc2c(=O)n3ccccc3nc2s1` (stereo not drawn), the z-score was -0.533.
`O=C(CNC(=S)NC(=O)c1ccc(Cl)cc1)c1ccccc1` yielded a z-score of 1.87.
The compound `CCOC(=O)C1=C(C)NC(C)=C(C(=O)OCC)C1c1ccc(Br)o1` yielded a z-score of -0.356.
`O=C(NCCc1ccncc1)Nc1ccccc1` gave a z-score of 0.141.
On to `O=S(=O)(c1cccc(C(F)(F)F)c1)N1CCC(c2cc(-c3cccc4ccccc34)n[nH]2)CC1`, for which the z-score amounted to 1.58.
Compound `C/C(=N\NC(=O)c1ccccc1)c1ccc2c(c1)OCO2` displayed a z-score of -0.195.
For `CC1Cc2ccccc2N1CC(=O)c1c(N)n(Cc2ccccc2)c(=O)n(C)c1=O` (stereo not drawn), the z-score is -0.314.
`COCCCn1c(=N)c(C(=O)NCc2ccc3c(c2)OCO3)cc2c(=O)n3ccccc3nc21` gave a z-score of -0.494.
`Cc1nc2cc(C(=O)OCC(=O)Nc3cccc(Cl)c3)ccc2n1-c1ccccc1` yielded a z-score of 2.18.
In the case of `CCOc1c(OC(C)=O)ccc(/C=C/c2ccc3cccc(OC(C)=O)c3n2)c1[N+](=O)[O-]`, the z-score is -0.227.
In the case of `CCN1C(=O)CC(N2CCC(Nc3ccc(OC)cc3)CC2)C1=O` (stereo not drawn) it was 0.0918; in that of `COC(=O)c1ccc2c(=O)n(C3CCCCC3)c(SCC#N)nc2c1`, 3.63 (active); in that of `O=C(CSC1=Nc2ccccc2C2=NC(c3ccccc3)C(=O)N12)NCC1CCCO1` (stereo not drawn), 2.65.
Compound `COc1ccc(CCN2C(=O)CC(C(N)=O)SC2=Nc2ccccc2)cc1OC` (stereo not drawn) returned a z-score of 1.15.
Take `O=c1oc2ccccc2cc1-c1csc(Nc2nc3c(F)cccc3s2)n1`: the z-score was 0.848.
Consider `Cc1cc(O)c(C(C[N+](=O)[O-])c2ccc(Cl)cc2)c(=O)o1` (stereo not drawn), for which the z-score was 0.103.
The compound `CC(CN1CCOCC1)OC(=O)C(C)(c1ccccc1)c1ccccc1` (stereo not drawn) showed a z-score of 0.383.
`Cn1c(SCCOc2cccc(Cl)c2)nnc1-c1ccncc1` registered a z-score of -0.17.
`CCOc1ccccc1NC(=S)NC(=O)CCCOc1ccc(Cl)cc1Cl` came in with a z-score of -0.0571.
The compound `CN1CCN(C(=O)CN(c2cc(C(F)(F)F)ccc2Cl)S(C)(=O)=O)CC1` registered a z-score of 2.63.
In turn, `CC(C)c1cc(-c2n[nH]c(=S)n2Cc2ccccc2)cs1` came in with a z-score of 1.35.
On to `Cn1c(=O)c2c(ncn2CC(=O)Nc2ccccc2)n(C)c1=O`, for which the z-score was 0.318.
Regarding `O=C(Cn1c(=O)[nH]c2ccsc2c1=O)NC1CCCCCC1`, the z-score was 8.37 (active).
Turning to `COc1ccc(Br)cc1S(=O)(=O)N1CCCC1`, the z-score was -0.0684.
In the case of `COC(=O)CN1C(=O)CSc2ncccc21` it was 0.767.
Take `CCCC(=O)OCC(=O)Nc1ccc(N=Nc2ccccc2)cc1`: the z-score is 0.427.
`S=c1[nH]nc(-c2ccc(Br)cc2)n1Cc1ccco1` gave a z-score of 2.41.
With `CC12CC(NC(=O)N1c1cccc(C(=O)N3CCN(c4ccccc4)CC3)c1)c1ccccc1O2` (stereo not drawn), the z-score was -0.354.
As for `COc1ccc(-c2nc3ccccn3c2NCc2ccc3c(c2)OCO3)cc1`, the z-score came to -1.02.
The result for `CNC(=S)N(Cc1ccc(OC)cc1)C1CC(=O)N(c2ccc(C(=O)OC)cc2)C1=O` (stereo not drawn) reads -0.228; that for `Cc1ccc(S(=O)(=O)N2CCOCC2)cc1NC(=O)CSc1nnc2cc(C)c3ccccc3n12`, -1.43; that for `Cn1c2ccccc2c(=O)c2c(=O)n(-c3ccccc3)c(C3CCCCC3)nc21`, -1.31.
On to `CCOC(=O)Nc1sc2c(c1C(=O)OCC)CCC2`, for which the z-score was 0.418.
